For some of these results: Potency and affinity values are given separately. Active and inactive are the calls of the source.
Experiments:
[1] = Ebola virus entry assay, green fluorescence channel
[2] = Ebola virus entry assay, blue channel fluorescence
[3] = Ebola virus entry assay, green fluorescence channel; remark: listed apart in the source
[4] = Ebola virus entry assay, ratio channel readout
[5] = Ebola virus entry assay, blue channel fluorescence; remark: listed apart in the source
[6] = Ebola virus entry assay, ratio channel
[7] = Ebola virus entry assay, green channel fluorescence
[8] = Ebola virus entry assay, reporter ratio channel; AC50: Channel type: primary unless noted; outcome: Channel type: primary unless noted
[9] = Ebola virus entry assay, blue channel (ratio component)
[10] = Ebola virus entry assay, blue channel fluorescence; remark: listed apart in the source
[11] = Ebola virus entry reporter assay, green channel fluorescence
[12] = qHTS profiling of the MIPE4 collection as inhibitors of Plasmodium falciparum (3D7) proliferation (AID 743344);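 further: scaled between DMSO vehicle wells and 0.29 µM artemisinin as full inhibition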; settings: P. falciparum 3D7 in erythrocytes, SYBR Green DNA fluorescence, 72 h; at 28.5 µM (top of the series) unless noted
In short: (§1)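 Erythrocytes infected with P. falciparum (0.3% parasitemia, 2.5% hematocrit) incubated with compounds 72 h at 37 C, 5% CO2. Lysis with saponin/Triton buffer containing SYBR Green I, overnight at room temperature in the dark; DNA fluorescence (485/535 nm) normalised to 0.29 uM artemisinin and DMSO.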

[13] = qHTS profiling of the MIPE4 collection as inhibitors of Plasmodium falciparum (HB3) proliferation (AID 743347);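 further: plate controls were DMSO vehicle wells for no effect and artemisinin wells for full effect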; settings: P. falciparum HB3 in erythrocytes, SYBR Green DNA, 72 h; at 28.5 µM (top of the series) unless noted
In short: as §1

[14] = qHTS profiling of the MIPE4 collection as inhibitors of Plasmodium falciparum (DD2) proliferation (AID 743345); settings: P. falciparum Dd2 in erythrocytes, SYBR Green DNA, 72 h; at 28.5 µM (top of the series) unless noted
In short: as §1

[15] = qHTS profiling of the MIPE4 collection as inhibitors of Plasmodium falciparum (DD2) proliferation (Rep 2) (AID 743346); settings: P. falciparum Dd2 in erythrocytes, SYBR Green DNA, 72 h; at 28.5 µM (top of the series) unless noted
In short: as §1
Wherever efficacy is given: 0% is about no effect.

Cc1cn([C@H]2C[C@H](N=[N+]=[N-])[C@@H](CO)O2)c(=O)[nH]c1=O
inactive: efficacy [1] 17% | outcome [2] | outcome [3] | outcome [4] | outcome [5] | outcome [6] | outcome [7] | outcome [8] | outcome [9]

Nc1ccc(O)c(C(=O)O)c1
inactive: efficacy [1] 18.3% | outcome [2] | outcome [3] | outcome [4] | outcome [6] | outcome [7] | outcome [10] | outcome [11]
active: AC50 [5] 28.2 µM | AC50 [8] 31.6 µM

CN(C)CCOC(C)(c1ccccc1)c1ccccn1 (stereo not drawn)
inactive: efficacy [1] 20.1% | outcome [2] | outcome [3] | outcome [4] | outcome [7]
active: AC50 [5] 15.8 µM | AC50 [6] 14.1 µM | AC50 [8] 14.1 µM

Nc1cccc2c1CN(C1CCC(=O)NC1=O)C2=O (stereo not drawn)
inactive: efficacy [1] 15.2% | outcome [2] | outcome [3] | outcome [4] | outcome [5] | outcome [6] | outcome [7] | outcome [8] | outcome [9] | outcome [11]

COc1cc2nc(N3CCN(C(=O)C4CCCO4)CC3)nc(N)c2cc1OC (stereo not drawn)
inactive: efficacy [1] 13% | outcome [2] | outcome [3] | outcome [4] | outcome [6] | outcome [7] | outcome [10] | outcome [11]
active: AC50 [5] 35.5 µM | AC50 [8] 28.2 µM

NC1[C@H]2CN(c3nc4c(cc3F)c(=O)c(C(=O)O)cn4-c3ccc(F)cc3F)C[C@@H]12 (stereo partly drawn)
inactive: efficacy [1] -13.1% | outcome [2] | outcome [3] | outcome [4] | outcome [5] | outcome [6] | outcome [7] | outcome [10] | outcome [8] | outcome [11]

CCC1=C[C@@H]2CN(C1)Cc1c([nH]c3ccccc13)[C@@](C(=O)OC)(c1cc3c(cc1OC)N(C)[C@H]1[C@@](O)(C(=O)OC)[C@H](OC(C)=O)[C@]4(CC)C=CCN5CC[C@]31[C@@H]54)C2
inactive: efficacy [1] -100% | outcome [3] | outcome [4] | outcome [7] | outcome [8] inactive [Channel type: confirmation] | outcome [9]
active: AC50 [2] 0.112 µM | AC50 [5] 7.94 µM | AC50 [6] 2.51 µM

CCC(C)(C)C(=O)O[C@H]1C[C@@H](C)C=C2C=C[C@H](C)[C@H](CC[C@@H]3C[C@@H](O)CC(=O)O3)[C@H]21
inactive: efficacy [1] 37.4% | outcome [2] | outcome [3] | outcome [4] | outcome [5] | outcome [7] | outcome [9] | outcome [11]
active: AC50 [6] 7.08 µM | AC50 [8] 7.08 µM

Cc1ccc(C)c(OCCCC(C)(C)C(=O)O)c1
inactive: efficacy [1] -13.5% | outcome [2] | outcome [3] | outcome [4] | outcome [5] | outcome [6] | outcome [7] | outcome [10] | outcome [8] | outcome [11]

Nc1nc(F)nc2c1ncn2[C@@H]1O[C@H](CO)[C@@H](O)[C@@H]1O
31%: parasite growth, % of DMSO control [12]
inactive: efficacy [1] 16.7% | outcome [2] | outcome [3] | outcome [4] | outcome [5] | outcome [6] | outcome [7] | outcome [10] | outcome [8] | outcome [9]
81.8%: growth, % of control [13]

O=NN(CCCl)C(=O)NC1CCCCC1
inactive: efficacy [1] -12.9% | outcome [2] | outcome [3] | outcome [4] | outcome [5] | outcome [6] | outcome [7] | outcome [10] | outcome [8] | outcome [9] | outcome [11]
101%: parasite growth remaining, % of DMSO control (lower = more inhibition) [14]
91.7%: parasite growth, % of DMSO control [12]
74.9%: growth, % of control [13]
72.9%: parasite growth, % of control (lower = inhibition) [15]

OC(Cn1cncn1)(Cn1cncn1)c1ccc(F)cc1F
88.1%: parasite growth, % of control (lower = inhibition) [15]
inactive: efficacy [1] -11.5% | outcome [2] | outcome [3] | outcome [4] | outcome [5] | outcome [6] | outcome [7] | outcome [10] | outcome [8] | outcome [9] | outcome [11]
95.6%: parasite growth, % of DMSO control [12]
103%: growth, % of control [13]

CC(=O)[C@]1(O)Cc2c(O)c3c(c(O)c2[C@@H](O[C@H]2C[C@H](N)[C@H](O)[C@H](C)O2)C1)C(=O)c1ccccc1C3=O
inactive: efficacy [1] 27.8% | outcome [2] | outcome [3] | outcome [4] | outcome [7]
active: AC50 [5] 14.1 µM | AC50 [6] 12.6 µM | AC50 [8] 12.6 µM

CN(C/C=C/C#CC(C)(C)C)Cc1cccc2ccccc12
inactive: efficacy [1] -24.6% | outcome [2] | outcome [3] | outcome [4] | outcome [6] | outcome [7] | outcome [10] | outcome [11]
active: AC50 [5] 28.2 µM | AC50 [8] 35.5 µM

C#Cc1cccc(Nc2ncnc3cc(OCCOC)c(OCCOC)cc23)c1
inactive: efficacy [1] -13.7% | outcome [2] | outcome [3] | outcome [4] | outcome [5] | outcome [6] | outcome [7] | outcome [8] | outcome [9] | outcome [11]

CCC(C)n1ncn(-c2ccc(N3CCN(c4ccc(OC[C@H]5CO[C@](Cn6cncn6)(c6ccc(Cl)cc6Cl)O5)cc4)CC3)cc2)c1=O (stereo partly drawn)
inactive: efficacy [1] 13.1% | outcome [3] | outcome [5] | outcome [6] | outcome [7] | outcome [8] | outcome [9]
active: AC50 [2] 5.01 µM | AC50 [4] 2 µM

CC(C)C(=O)Nc1ccc([N+](=O)[O-])c(C(F)(F)F)c1
93%: parasite growth, % of DMSO control [12]
91%: parasite growth remaining, % of DMSO control (lower = more inhibition) [14]
88.5%: growth, % of control [13]
inactive: efficacy [1] -18.2% | outcome [2] | outcome [3] | outcome [4] | outcome [5] | outcome [6] | outcome [7] | outcome [10] | outcome [8] | outcome [9]
69.2%: parasite growth, % of control (lower = inhibition) [15]

CN1CCC[C@@H]1Cc1c[nH]c2ccc(CCS(=O)(=O)c3ccccc3)cc12
active: AC50 [5] 25.1 µM | AC50 [6] 25.1 µM | AC50 [8] 25.1 µM
inactive: efficacy [1] 20.7% | outcome [2] | outcome [3] | outcome [4] | outcome [7]

COc1cc(NCc2ccc3nc(N)nc(N)c3c2C)cc(OC)c1OC
inactive: efficacy [1] 44.2% | outcome [2] | outcome [3] | outcome [4]
active: AC50 [5] 35.5 µM | AC50 [6] 28.2 µM | AC50 [8] 28.2 µM

Reference: PubChem BioAssay (NCATS)
